About 8,500 (2.5%) of roughly 340,000 compounds were called active.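 How the source made its calls: active means melting temperature shift of at least 10% of the positive control shift, at one fixed dose; inactive means the rest.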 Only a selection was taken, and actives are over-represented in it overall.
Test system: Glutamate receptor ionotropic, NMDA 3A (GRIN3A) ligand-binding domain
Assay: binders of NR3A ligand-binding domain, primary screen, biophysical, differential scanning fluorimetry, uHTS (AID 1259313)
Details: NR3A LBD differential scanning fluorimetry, at 25 µM, active compounds read high, 0% = protein alone, 100% = glycine-bound protein

Tm shift relative to glycine control, active:
Cc1ccc(Nc2nnc(SCC(=O)c3cc4ccccc4o3)s2)cc1C 11.5%
CCOc1ccc2nc(/N=C/c3nc(-c4ccccc4)oc3O)sc2c1 38%
O=C(NCCNc1ccc([N+](=O)[O-])cc1)c1cccc2c(Br)cccc12 23.8%
Cc1cc([N+](=O)[O-])ccc1NC(=O)c1ccc(NC(=O)C(C)C)cc1 13.6%
CCCCCCCCCCOC(=O)Cn1c(COc2cccc(OC)c2)[n+](C)c2ccccc21 17.8%
COc1ccc(OC)c(C2C3=C(N=c4s/c(=C\c5cccc(O)c5)c(=O)n42)c2ccccc2CC3)c1 (stereo unspecified) 17.9%
Cc1ccc(Nc2nc(CSc3nnnn3-c3ccccc3)cc(=O)[nH]2)cc1 10.7%
CCOc1cc(/C=N/O)cc(Br)c1OC 10.5%
CC(C)c1ccc(Nc2nnc(SCC(=O)c3nnc(-c4ccccc4)o3)s2)cc1 19.9%
CC(C)(C)C(=O)Nc1cccc(-c2ccc[nH]2)n1 11.2%
CCc1ccc(NC(=O)Cn2nnc(C(=O)NCc3ccc(OC)cc3)c2N)cc1 24.6%
N#CCC(=O)N/N=C/c1ccc(SCC(=O)Nc2ccccc2)o1 12.7%
Cc1ccc(Oc2cc(NC(=O)CCCn3nc(C)c([N+](=O)[O-])c3C)cc([N+](=O)[O-])c2)cc1 14.9%
COC(=O)COc1ccc2c(=O)c(Oc3ccccc3Br)coc2c1 17.5%
COc1ccc(NC(=O)Nc2ccc3nsnc3c2)cc1 33.6%
CC(C)=CCc1c(O)c(CC=C(C)C)c2occ(-c3ccc(O)cc3)c(=O)c2c1O 31.4%
O=C(CN1C(=O)C2C3C=CC(C3)C2C1=O)Nc1nc(-c2ccccn2)cs1 (stereo unspecified) 17.6%
Cc1ccc(O/C=C2\OC(=O)c3ccccc32)cc1 49.4%

Tm shift relative to glycine control, inactive:
O=C(Cn1c2[n+](c3ccc(C(F)(F)F)cc31)CCCCC2)Nc1c(F)cccc1F -0.45%
CCc1ccc(NC(=O)Cn2nc(C)c([N+](=O)[O-])c2C)cc1 -12.5%
CC(=O)c1cccc(NC(=S)N2CCCC2)c1 2.43%
COc1cc(/C=C2/C(=O)ON=C2C)ccc1OCc1cccc(F)c1 -26.4%
Cn1c(=O)c2ccccc2n(CC(=O)Nc2ccc3c(c2)OCCO3)c1=O -1.03%
COc1ccc(/C=N/NC(=O)Nc2ccc3nsnc3c2)c(OC)c1 -2.88%
O=C(NC(Cc1ccc(O)cc1)C(=O)O)/C(=C/c1ccccc1)NC(=O)c1ccccc1 (stereo unspecified) -1.28%
CC(Oc1ccc(Cl)cc1Cl)C(=O)/C=C/N(C)C (stereo unspecified) -0.27%
Nc1nonc1-n1nnc(C(=O)N/N=C/C2CCCCC2)c1-c1ccccc1 0.68%
S=c1[nH]nc(-c2ccncc2)n1/N=C/c1ccccc1Cl -1.38%
Cn1nc(C(=O)OCC(=O)N(Cc2ccccc2)C(C)(C)C)c2ccccc2c1=O 0.45%
Cc1ccc(OCC(=O)Nc2ccc(C(=O)O)cc2NC(=O)COc2ccc(C)c(C)c2)cc1C -0.84%
CC(=O)Nc1cccc(Nc2nc(-c3cccs3)nc3ccccc23)c1 1.63%
Cc1nc(SCC(=O)N2CCc3ccccc3C2)c2c(C)c(C)sc2n1 -0.44%
CC(C)OC(=O)c1ccc(COc2ccc3ccc(=O)oc3c2)o1 1.19%
COC(=O)c1ccc(NCc2cc(O)ccc2O)cc1 5.08%
O=C(c1ccc(OC2CCN(Cc3ccccn3)CC2)cc1)N1CCCCCC1 0.85%
Cc1csc(=O)n1CCC(=O)OCC(=O)NNC(=O)c1ccc(Br)cc1 -0.85%
Cc1cc(C)nc(SCc2cn3c(C)cc(C)nc3n2)n1 -0.2%
COc1ccc(CNC(=O)CCCn2nc(C)c([N+](=O)[O-])c2C)cc1 2.36%
COc1ccc(C(=O)NCc2nnc(SCC(=O)Nc3cccc(OC)c3)o2)cc1 -1.39%
Cc1cc(C(=O)N2CCC(C(=O)O)CC2)c(C(F)(F)F)o1 2.93%
CC(C)c1ccc(S(=O)(=O)N2CCN(C(C)C(=O)NC3CCCC3)CC2)cc1 (stereo unspecified) -0.92%
O=C(CN1CCOCC1)Nc1c(Cl)cc(Cl)cc1Cl -2.33%
CCOC(=O)CNc1nc2ccccc2n2c(C)nnc12 -9.54%
COC(=O)c1ccc(NC(=O)C(C)N2C(=O)c3ccccc3C2=O)cc1 (stereo unspecified) -0.85%
CC(C)(C)c1ccc(/C=C2\SC(=O)N=C2N)cc1 -1.96%
CC(C(=O)Nc1ccccc1-c1ccccc1)N1CCOCC1 (stereo unspecified) -18.3%
O=C(Nc1ccc(NC(=O)c2ccc3c(c2)OCO3)cc1)c1cccc(Cl)c1 4.36%
CCCC(=O)N(CCN1CCOCC1)c1nc2ccc(OCC)cc2s1 -6.33%
CCC(CC)C(=O)Nc1cccc(C(=O)N2CCCC2)c1 -2.45%
NC(=O)Nc1ccccc1C(=O)NCCc1ccccc1 -3.04%
COc1ccc(OCC(=O)OCCN(C)C)cc1 -1.53%
COC(=O)C1=C(C)N(C)C(=O)NC1c1ccc([N+](=O)[O-])o1 (stereo unspecified) -3.85%
COc1ccc(/C=C/C(=O)OCC(=O)NCc2cccs2)cc1OC 0.79%
CCOc1ccc(-n2c(SCC(=O)NC3CCS(=O)(=O)C3)nnc2-c2cccnc2)cc1 (stereo unspecified) -1.01%
CN(C(=O)Cn1nnc(-c2ccc(F)cc2)n1)C1CCS(=O)(=O)C1 (stereo unspecified) 0.08%
COc1ccc(Nc2ncnc3sc(C)cc23)cc1 -17.1%
O=C(NCc1csc(-c2cccs2)n1)C1CC1 0.25%
OC(C#CCN1CCOCC1)(c1ccccc1)C1CCCCC1 (stereo unspecified) 0.88%
COc1ccc(Cn2c(=S)[nH]c3cc(C(=O)N4CCCCC4)ccc3c2=O)cc1 0.18%
Cc1cccc(NC(=O)c2ccc3ccccc3n2)n1 -0.88%
CCOC(=O)C1(Cc2cccc(OC)c2)CCCN(S(=O)(=O)c2cccnc2)C1 (stereo unspecified) 0.32%
COCCCNC(=S)N(Cc1ccccc1)Cc1ccc(F)cc1 0.84%
CCCCC1(C(=O)OCC)NC(c2ccc(O)cc2)C2C(=O)N(c3ccccc3)C(=O)C21 (stereo unspecified) -1.17%
O=C(CSc1nnc(-c2ccncc2)o1)Nc1cccc(Cl)c1 -2.14%
CN1CCN(c2nc(Nc3ccc(O)cc3)nc3ccccc23)CC1 -0.23%
COc1ccc2oc(C(=O)NCc3ccco3)c(C)c2c1 0.95%
CCOC(=O)c1ccc(NC(=O)CS(=O)(=O)c2cn(CC)c3ccccc23)cc1 -11.8%
O=C(c1ccc[nH]c1=S)N1CCN(S(=O)(=O)c2ccc(Br)cc2Cl)CC1 -0.43%
CCC(CC)NC(=O)CSc1nnc(-c2c[nH]c3ccccc23)o1 1.71%
CN(C)Cc1c(C(=O)N/N=C/c2ccccc2OCc2ccc(F)cc2)nnn1-c1nonc1N 2.67%
CCc1cc(=O)oc2cc(C)cc(OCC(=O)N3CCC[C@@H]3C(=O)O)c12 -2.37%
CC(C)CN(C(=O)CN1CCN(S(=O)(=O)c2ccccc2)CC1)c1c(N)n(CC(C)C)c(=O)[nH]c1=O -2.36%
CC1CCCN(C(=O)Cn2c(=O)oc3cc(S(=O)(=O)N4CCCCC4C)ccc32)C1 (stereo unspecified) -0.87%
O=C(CN1CCc2ccccc2C1)Nc1cccc(S(=O)(=O)N2CCOCC2)c1 0.42%
O=C(C[C@H]1C[C@H](C(=O)N2CCOCC2)[C@@]2(CCC3CCCC3)c3[nH]c4ccc(Cl)cc4c3CCN2C1=O)NCc1ccco1 3%
CC(=O)Nc1ccc(CN2CCN(Cc3ccc(F)c(F)c3)C(CCO)C2)cc1 (stereo unspecified) -0.08%
COc1ccc(CC(=O)N/N=C/c2cc([N+](=O)[O-])cc(Br)c2O)cc1 7.97%
O=C(Nc1ccc(N2CCN(C(=O)C3CC3)CC2)cc1)c1cccs1 0.36%
COCCNC(=O)Nc1ccc2nc(-c3ccco3)c(-c3ccco3)nc2c1 -1.95%
CC1CN(C(=S)Nc2ccc(S(N)(=O)=O)cc2)CC(C)O1 (stereo unspecified) -1.98%
Cc1csc(NC(=O)C2CCN(S(=O)(=O)c3ccccc3)CC2)n1 2.42%
CCOC(=O)C1CCN(C(=O)COC(=O)C2CCN(S(=O)(=O)c3ccc4c(c3)OCCO4)CC2)CC1 -0.43%
CC(C)Oc1ccc(S(=O)(=O)N2CCOCC2)cc1NC(=O)C1CCCC1 2.72%
CCc1ccccc1N(CC(=O)NCC1CCCO1)C(=O)CCC(=O)Nc1nccs1 (stereo unspecified) -2.76%
COCCNC(=O)Cn1cc2c(n1)CCCCC2 -0.96%
O=C(Nc1cccc(Cl)c1)c1cncn1-c1ccc(F)cc1 -0.7%
Cc1ccc(C)c(NC(=O)COC(=O)Cn2c(C)csc2=O)c1 3.33%
CCC/C(O)=C1\C(=O)CC(C)(C)CC1=Nc1ccccc1OC -0.4%
COc1cc(/C=C/CNC[C@H]2O[C@@H](n3cnc(C(N)=O)n3)[C@H](O)[C@@H]2O)ccc1O -1.5%
COc1cccc(N2CC(C(=O)NCc3n[nH]c(=O)c4ccccc34)CC2=O)c1 (stereo unspecified) -0.43%
NS(=O)(=O)c1ccc(NC(=O)COC(=O)CCc2c[nH]c3ccccc23)cc1 -3.19%

Reference: PubChem BioAssay AID1259313 (Sanford-Burnham Center for Chemical Genomics, 2017)
